The supplement of paper PMC8866396
± gives the standard deviation of the averaged measurements.

What was measured:
[1] = test system: IL-6-GFP PC-9GR; experiment: cell viability (CCK-8 OD) relative to DMSO control (fraction of control); higher = more viable cells; conditions: compound concentration: 10 uM; treatment time: 48 h
Method in brief: (§1)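 Each well's viability is its CCK-8 optical density divided by that of the vehicle control well. The cells, PC-9 and PC-9GR lung cancer lines overexpressing IL-6-GFP from a lentiviral construct, were seeded at 3000 cells/well in 96-well plates and exposed for 48 h to each compound of a purchased 510-compound library at a final 10 μM, in two independent replicates.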

[2] = test system: IL-6-GFP PC-9; experiment: as above; conditions: compound concentration: 10 uM; treatment time: 48 h
Method in brief: as §1

Row | Structure (SMILES) | cell viability [1] | cell viability [2]
1 | COc1cccc2c1C(=O)c1c(O)c3c(c(O)c1C2=O)CC(O)(C(=O)CO)CC3OC1CC(N)C(O)C(C)O1.Cl (stereo unspecified) [Epirubicin HCl] | 0.141 ± 0.14 | 0.1407 ± 0.00071
2 | CC1CC2C(C(O)CC3(C)C2CCC3(O)C(=O)COC(=O)CCC(=O)O)C2(C)C=CC(=O)C=C12 (stereo unspecified) [Methylprednisolone hemisuccinate] | 0.848 ± 0.037 | 0.911 ± 0.24
3 | OCC1OC(c2ccc(Cl)c(Cc3ccc(OC4CCOC4)cc3)c2)C(O)C(O)C1O (stereo unspecified) | 1.05 ± 0.13 | 0.905 ± 0.058
4 | O=C1OC(OC(=O)c2cccnc2Nc2cccc(C(F)(F)F)c2)c2ccccc21 (stereo unspecified) [Talniflumate] | 1 ± 0.022 | 0.967 ± 0.02
5 | COc1cc(C2c3cc4c(cc3C(OC3OC5COC(c6cccs6)OC5C(O)C3O)C3COC(=O)C23)OCO4)cc(OC)c1O (stereo unspecified) [Teniposide] | 0.0642 ± 0.047 | 0.121 ± 0.035
6 | O=c1[nH]c(=O)n(C2CC(O)C(CO)O2)cc1F (stereo unspecified) [Floxuridine] | 0.681 ± 0.02 | 0.808 ± 0.25
7 | Cc1ccc(NC(=O)c2ccc(CN3CCN(C)CC3)cc2)cc1Nc1nc(-c2cccnc2)cs1 [Masitinib (AB1010)] | 0.268 ± 0.05 | 0.366 ± 0.26
8 | NCCc1c[nH]cn1 [Histamine] | 1.05 ± 0.16 | 1.29 ± 0.22
9 | Nc1nc(CC(=O)Nc2ccc(CCNCC(O)c3ccccc3)cc2)cs1 (stereo unspecified) [Mirabegron] | 1.09 ± 0.19 | 0.791 ± 0.035
10 | OCc1ccccc1OC1OC(CO)C(O)C(O)C1O (stereo unspecified) [Salicin] | 1.49 ± 0.23 | 1.2 ± 0.097
11 | COC(=O)NC(C(=O)N1CCCC1c1ncc(-c2ccc3c(c2)OC(c2ccccc2)n2c-3cc3cc(-c4cnc(C5CCCN5C(=O)C(NC(=O)OC)C(C)C)[nH]4)ccc32)[nH]1)C(C)C (stereo unspecified) [Elbasvir] | 0.497 ± 0.03 | 0.809 ± 0.035
12 | CC(C)(C)OC(=O)NC1CCCCC/C=C\C2CC2(C(=O)NS(=O)(=O)C2CC2)NC(=O)C2CC(OC(=O)N3Cc4cccc(F)c4C3)CN2C1=O (stereo unspecified) [Danoprevir (ITMN-191)] | 1.1 ± 0.02 | 0.931 ± 0.15
13 | CCCC(=O)OC1(C(=O)CCl)C(C)CC2C3CCC4=CC(=O)C=CC4(C)C3(F)C(=O)CC21C (stereo unspecified) [clobetasone butyrate] | 0.995 ± 0.17 | 0.99 ± 0.3
14 | CC(C(=O)O)c1cccc(C(=O)c2ccccc2)c1 (stereo unspecified) [Ketoprofen] | 1.64 ± 0.37 | 1.02 ± 0.11
15 | O=C(Oc1ccccc1C(=O)O)c1ccccc1O [Sasapyrine] | 0.988 ± 0.067 | 1.25 ± 0.019
16 | CC(C(=O)O)c1ccc(CC2CCCC2=O)cc1 (stereo unspecified) [Loxoprofen] | 1.04 ± 0.028 | 1.29 ± 0.05
17 | COc1ccc2cc1Oc1ccc(cc1)CC1c3cc(c(OC)cc3CCN1C)Oc1c(OC)c(OC)cc3c1C(C2)N(C)CC3 (stereo unspecified) [Tetrandrine] | 1.15 ± 0.36 | 1.3 ± 0.043
18 | CNC(=O)c1ccc(N2C(=S)N(c3cnc(C#N)c(C(F)(F)F)c3)C(=O)C23CCC3)cc1F | 1.03 ± 0.13 | 1.02 ± 0.11
19 | CCOc1cc2ncc(C#N)c(Nc3ccc(OCc4ccccn4)c(Cl)c3)c2cc1NC(=O)/C=C/CN(C)C [Neratinib (HKI-272)] | 0.795 ± 0.045 | 0.506 ± 0.052
20 | Nc1ccc(S(=O)(=O)Nc2ccnn2-c2ccccc2)cc1 [Sulfaphenazole] | 1.15 ± 0.36 | 1.29 ± 0.11
21 | Nc1nc(Cl)nc2c1ncn2C1CC(O)C(CO)O1 (stereo unspecified) [Cladribine] | 0.941 ± 0.059 | 0.762 ± 0.076
22 | COc1nc2ccc(Br)cc2cc1C(c1ccccc1)C(O)(CCN(C)C)c1cccc2ccccc12 (stereo unspecified) [Bedaquiline] | 0.849 ± 0.0096 | 0.85 ± 0.17
23 | CC#CCn1c(N2CCCC(N)C2)nc2c1c(=O)n(Cc1nc(C)c3ccccc3n1)c(=O)n2C (stereo unspecified) [Linagliptin] | 0.849 ± 0.11 | 0.883 ± 0.22
24 | COc1c2occc2c(OC)c2c(=O)cc(C)oc12 [Khellin] | 0.831 ± 0.16 | 0.888 ± 0.17
25 | CC(=O)Nc1cccc(-n2c(=O)n(C3CC3)c(=O)c3c(Nc4ccc(I)cc4F)n(C)c(=O)c(C)c32)c1 | 1.04 ± 0.14 | 0.791 ± 0.31
26 | O=C(c1ccc(OCCN2CCCCC2)cc1)c1c(-c2ccc(O)cc2)sc2cc(O)ccc12 [Raloxifene] | 0.849 ± 0.1 | 1.08 ± 0.11
27 | Nc1c(CC(=O)[O-])cccc1C(=O)c1ccc(Br)cc1.[Na+] [Bromfenac Sodium] | 0.923 ± 0.095 | 1 ± 0.14
28 | CN1C(C(=O)Nc2ccccn2)=C(O)c2sccc2S1(=O)=O [Tenoxicam] | 1.16 ± 0.15 | 1.21 ± 0.1
